Laboratory results reported in the supplement of paper PMC9023506.
Counter-ions that a name gives are not always drawn.

system: Danio rerio larvae (5 dpf); test: optomotor response to red moving lines, difference vs DMSO (percentage points (treated minus DMSO)); higher = more of the behaviour than the DMSO vehicle control; details: 10 µM; exposure time: 3 h pre-incubation + 3 h imaging
Experimental: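 5-dpf wild-type zebrafish larvae were imaged in 96-well plates. They were treated with 190 Tocris FDA-approved drugs at 10 µM (1 µl/ml DMSO) for 3 h before and 3 h during imaging at 28.5 °C, 48 larvae per drug. Automated image analysis gave % time moving and optomotor responses. Values are drug group mean minus DMSO vehicle mean (n=844), in percentage points, for 10 behaviours.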

SMILES | optomotor response to red moving lines
CN(C)CCc1c[nH]c2ccc(C[C@H]3COC(=O)N3)cc12 [Zolmitriptan] | 2.8
CC(C)[C@H]1CC[C@H](C(=O)N[C@H](Cc2ccccc2)C(=O)O)CC1 [Nateglinide] | 12.8
COCCc1ccc(OCC(O)CNC(C)C)cc1 (stereo not given) [Metoprolol tartrate] | -1.5
Nc1ncn([C@H]2C[C@H](O)[C@@H](CO)O2)c(=O)n1 [Decitabine] | -3.68
Nc1ccn([C@@H]2O[C@H](CO)[C@@H](O)C2(F)F)c(=O)n1 [Gemcitabine hydrochloride] | 12.3
Cc1ccsc1C(=CCCN1CCC[C@@H](C(=O)O)C1)c1sccc1C [Tiagabine hydrochloride] | 20.4
O=C1CCc2cc(OCCCCc3nnnn3C3CCCCC3)ccc2N1 [Cilostazol] | -8.76
CCOC(=O)c1ncn2c1CN(C)C(=O)c1cc(F)ccc1-2 [Flumazenil] | -7.04
CC(C)(C(=O)c1cccnc1)c1cccnc1 [Metyrapone] | 4.83
CCCCCOC(=O)Nc1nc(=O)n([C@@H]2O[C@H](C)[C@@H](O)[C@H]2O)cc1F [Capecitabine] | 4.71
CCCc1nc(C(C)(C)O)c(C(=O)O)n1Cc1ccc(-c2ccccc2-c2nnn[nH]2)cc1 [Olmesartan] | -10.3
CC(C)c1nc(N(C)S(C)(=O)=O)nc(-c2ccc(F)cc2)c1/C=C/[C@@H](O)C[C@@H](O)CC(=O)O [Rosuvastatin calcium] | 7.07
COC(c1ccccc1)(c1ccccc1)[C@H](Oc1nc(C)cc(C)n1)C(=O)O [Ambrisentan] | -4.02
CCCN(CCC)S(=O)(=O)c1ccc(C(=O)O)cc1 [Probenecid] | -2.21
CN(C)CC/C=C1/c2ccccc2COc2ccc(CC(=O)O)cc21 [Olopatadine hydrochloride] | 19
Nc1nc2[nH]cc(CCc3ccc(C(=O)N[C@@H](CCC(=O)O)C(=O)O)cc3)c2c(=O)[nH]1 [Pemetrexed] | -7.22
CC(C)(C#N)c1cc(Cn2cncn2)cc(C(C)(C)C#N)c1 [Anastrozole] | -3.51
C/C(O)=C(\C#N)C(=O)Nc1ccc(C(F)(F)F)cc1 [Teriflunomide] | -3.45
Cc1cn([C@H]2C=C[C@@H](CO)O2)c(=O)[nH]c1=O [Stavudine] | 9.7
CN1CC(=O)N2[C@H](c3ccc4c(c3)OCO4)c3[nH]c4ccccc4c3C[C@@H]2C1=O [Tadalafil] | -0.75

SMILES | optomotor response to red moving lines
NS(=O)(=O)c1cc(C(=O)O)c(NCc2ccco2)cc1Cl [Furosemide] | 4.84
C=C1[C@H](CO)[C@@H](O)C[C@@H]1n1cnc2c(=O)[nH]c(N)nc21 [Entecavir] | 1.68
Nc1ncn([C@@H]2O[C@H](CO)[C@@H](O)[C@H]2O)c(=O)n1 [5-Azacytidine] | 5.02
CC(=O)O[C@]1(C(C)=O)CC[C@H]2[C@@H]3C=C(C)C4=CC(=O)CC[C@]4(C)[C@H]3CC[C@@]21C [Megestrol Acetate] | 3.71
CCc1nc(N)nc(N)c1-c1ccc(Cl)cc1 [Pyrimethamine] | 8.52
COc1cc(N)c(Cl)cc1C(=O)NC1CCN(CCCOc2ccc(F)cc2)CC1OC (stereo not given) [Cisapride] | -3.64
CCN(CC)CCNC(=O)c1c(C)[nH]c(/C=C2\C(=O)Nc3ccc(F)cc32)c1C [Sunitinib malate] | -0.697
N#Cc1ccc(C(c2ccc(C#N)cc2)n2cncn2)cc1 [Letrozole] | -12.7
CCN(Cc1ccncc1)C(=O)C(CO)c1ccccc1 (stereo not given) [Tropicamide] | 1.4
CCOc1nc2cccc(C(=O)O)c2n1Cc1ccc(-c2ccccc2-c2noc(=O)[nH]2)cc1 [Azilsartan] | -3.43
O=C1CCc2ccc(OCCCCN3CCN(c4cccc(Cl)c4Cl)CC3)cc2N1 [Aripiprazole] | 6.21
O=c1n(CCCN2CCN(c3cccc(Cl)c3)CC2)nc2ccccn12 [Trazodone hydrochloride] | 14.6
CN1CCN(CCCN2c3ccccc3Sc3ccc(Cl)cc32)CC1 [Prochlorperazine dimaleate] | 4.44
OCCOCCN1CCN(C2=Nc3ccccc3Sc3ccccc32)CC1 [Quetiapine hemifumarate] | 6.92
O=C(O)CCCc1ccccc1 [Sodium 4-Phenylbutyrate] | 3.33
Cc1cc2c(s1)Nc1ccccc1N=C2N1CCN(C)CC1 [Olanzapine] | 4.76
CCCCC1=NC2(CCCC2)C(=O)N1Cc1ccc(-c2ccccc2-c2nnn[nH]2)cc1 [Irbesartan] | -7.57
C[C@H](Cc1cc2c(c(C(N)=O)c1)N(CCCO)CC2)NCCOc1ccccc1OCC(F)(F)F [Silodosin] | 6.25
CNCc1ccc(-c2[nH]c3cc(F)cc4c3c2CCNC4=O)cc1 [Rucaparib camsylate] | 2.5
CC/C(=C(\c1ccccc1)c1ccc(OCCN(C)C)cc1)c1ccccc1 [Tamoxifen citrate] | -11
